Several values for one entry are separate records, joined by “and”; a condition that tells them apart may be missing. Equal entries are not always repeated. ± gives the standard deviation of the averaged measurements.
These compounds were tested on HCC1569 (assay: cell number relative to DMSO (% of DMSO); higher = more cells (less growth inhibition / toxicity)). Conditions: concentration: 10 µM; 24 h.
Procedure, shortened: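 Compounds were applied at 10 µM for 24 h at 37 °C, in triplicate, to HCC1569 and TDF cells. The cells were then fixed and stained for H1.0, and nuclei were counterstained with DAPI. Nuclear H1.0 intensity or cell number is reported relative to the plate control as a percent, taking the median of replicates. Smoothing for positional effects was applied to HCC1569 values only.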
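Also: TDF denotes transformed human dermal fibroblasts of mesenchymal origin.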

Structure (SMILES)	cell number
O=C(O)C(O)C(O)C(=O)O.O=C(c1ccc(F)cc1)C1CCN(CCn2c(=O)[nH]c3ccccc3c2=O)CC1 [Ketanserin tartrate]	96.9
CCN1CCCC1CNC(=O)c1cc(S(=O)(=O)CC)c(N)cc1OC (stereo not given) [Amisulpride]	107
Cl.NC1(C(=O)O)CC1 [1-Aminocyclopropanecarboxylic acid hydrochloride]	100
O=C(NC(CO)C(O)c1ccc([N+](=O)[O-])cc1)C(Cl)Cl (stereo not given) [Chloramphenicol]	100
COc1ccc(Cl)cc1C(=O)NCCc1ccc(S(=O)(=O)NC(=O)NC2CCCCC2)cc1 [Glyburide]	107
CCCn1c(=O)[nH]c(=O)c2[nH]cnc21 [3-n-Propylxanthine]	104
CS(=O)(=O)O.Cc1ccc(N(CC2=NCCN2)c2cccc(O)c2)cc1 [Phentolamine mesylate]	99
CC(=O)NC(Cc1c[nH]c2ccccc12)C(=O)OCc1cc(C(F)(F)F)cc(C(F)(F)F)c1 (stereo not given)	102
CC1(C)CCC(C)(C)c2cc(C3(c4ccc(C(=O)O)cc4)OCCO3)ccc21	100
CC[C@H](NC(=O)c1c(O)c(-c2ccccc2)nc2ccccc12)c1ccccc1	101
C[N+](C)(C)CCC(=O)c1cccc2ccccc12.[I-] [2-(alpha-Naphthoyl)ethyltrimethylammonium iodide]	92.7
COc1cc2c(cc1CC=C(C)C)C(=O)CC(c1ccc(O)cc1)O2 (stereo not given) [Bavachinin A]	103
CC[C@H](C)C(=O)O[C@H]1C[C@H](O)C=C2C=C[C@H](C)[C@H](CC[C@@H](O)C[C@@H](O)CC(=O)[O-])[C@H]21.[Na+]	101
CC1(C)CNc2cc(NC(=O)c3cccnc3NCc3ccncc3)ccc21 [Motesanib]	90
COCCc1ccc(OCC(O)CNC(C)C)cc1 (stereo not given) [Metoprolol]	104
CON=C(C(=O)NC1C(=O)N2C(C(=O)[O-])=C(CSc3nc(=O)c([O-])nn3C)CSC12)c1csc(N)n1.[Na+].[Na+] (stereo not given) [Ceftriaxone sodium]	101
COc1cc(C=Cc2ccccc2)oc(=O)c1 [5,6-Dehydrokawain]	104
O=c1cc(-c2ccc(O)c(O)c2)oc2cc(O)cc(O)c12 [Luteolin]	74.6 ± 15
O=C(Nc1ccc(Oc2ccnc3[nH]ccc23)c(F)c1)c1cccn(-c2ccc(F)cc2)c1=O	102
CC(O)(P(=O)([O-])O)P(=O)([O-])O [Etidronate]	101

Structure (SMILES)	cell number
Cl.NO [Hydroxylamine hydrochloride]	96.2
N#CC(=Cc1ccc(O)c(O)c1)C(=O)c1ccc(O)c(O)c1 [Tyrphostin AG 538]	80.4
COc1cc2c(Nc3ccc(NC(=O)c4ccccc4)cc3)ncnc2cc1OCCCN1CCOCC1	49.8
COc1c(N2CCNC(C)C2)c(F)cc2c(=O)c(C(=O)O)cn(C3CC3)c12 (stereo not given) [Gatifloxacin]	101
NS(=O)(=O)c1cc(C(=O)O)c(NCc2ccco2)cc1Cl [Furosemide]	101 ± 1.2
COCCOC(=O)C1=C(C)NC(C)=C(C(=O)OCC=Cc2ccccc2)C1c1cccc([N+](=O)[O-])c1 (stereo not given) [Cilnidipine]	104
CCC(C(=O)C(C)C(O)C(C)CCc1ccc(C)c(O)c1C(=O)[O-])C1OC(CC)(C2CCC(O)(CC)C(C)O2)CC1C.[Na+] (stereo not given) [Lasalocid A]	79.3
Cc1nc(C(=O)N2CCC[C@H]2Cc2nnc(-c3ccccc3)o2)c(-c2ccccc2F)s1	96.3
CCCCCCCCC=CCCCCCCCCCCCC(=O)O [13(Z)-Docosenoic acid]	104
Cc1cccc(Nc2cc(Cl)nc(SCC(=O)O)n2)c1C	101
CC1=C(CC(=O)O)c2cc(F)ccc2C1=Cc1ccc(S(C)=O)cc1 (stereo not given) [Sulindac]	103 ± 2
CCOc1cc(N2CCC(O)CC2)ccc1Nc1ncc2c(n1)N(C)c1ccccc1C(=O)N2C	85.6
Cl.Fc1cccc(CN(C2=NCCN2)c2c(Cl)cccc2Cl)c1 [IMID-4F hydrochloride]	99.4
COc1ccc(-c2cc(=O)c3c(O)c(OC)c(OC)cc3o2)cc1O	68.2
C[C@]12CCC(=O)C=C1CC[C@@H]1[C@@H]2[C@@H](O)C[C@@]2(C)[C@H]1CC[C@]2(O)C(=O)COC(=O)CCC(=O)[O-].[Na+]	96.3
COc1c(N2CC3CCCNC3C2)c(F)cc2c(=O)c(C(=O)O)cn(C3CC3)c12.Cl (stereo not given) [Moxifloxacin.HCl]	101
CCCCCC(O)C=CC1C(O)CC2CC(=CCCCC(=O)O)CC21 (stereo not given) [Carbacyclin]	103
c1cc(OCCN2CCCCC2)cc(-c2n[nH]c3ccc(-c4ncn[nH]4)cc23)c1	88.3
N#CC(=C(N)Sc1ccccc1N)C(C#N)=C(N)Sc1ccccc1N	102 and 101
CCCn1c(=O)c2[nH]c(C3CCCC3)nc2n(CCC)c1=O [8-Cyclopentyl-1,3-dipropylxanthine]	101

Reference: the supplement of paper PMC7156485
